In general, AC50 refers to the midpoint of the concentration-response curve, whichever way the signal moves.

The whole screen tested about 16,000 compounds, of which about 2,600 (16%) were called active. Not shown: some 20% with an inconclusive outcome. The call rests on the fitted dose curve; in most records, active means well fitted curve in the direction sought with a large enough effect; inconclusive means small, poorly fitted or top-dose-only effect, or effect the other way; inactive means no such curve, though single readings can be large or run the other way. The list is a sample of the results.
On the % scale 0 is the no-effect control and ±100 the full control effect.

The target in this test is Cytochrome P450 2D6 (Homo sapiens) (UniProt P10635). In words: Cytochrome panel assay with activity outcomes. The conditions noted are these: recombinant CYP, pro-luciferin dealkylation, luminescence, p450-cyp2d6; series mostly up to 57.1 µM; activity, negative = inhibition: at the top concentration.
Chain of Cytochrome P450 2D6 (Homo sapiens) (P10635 whole entry, looked up): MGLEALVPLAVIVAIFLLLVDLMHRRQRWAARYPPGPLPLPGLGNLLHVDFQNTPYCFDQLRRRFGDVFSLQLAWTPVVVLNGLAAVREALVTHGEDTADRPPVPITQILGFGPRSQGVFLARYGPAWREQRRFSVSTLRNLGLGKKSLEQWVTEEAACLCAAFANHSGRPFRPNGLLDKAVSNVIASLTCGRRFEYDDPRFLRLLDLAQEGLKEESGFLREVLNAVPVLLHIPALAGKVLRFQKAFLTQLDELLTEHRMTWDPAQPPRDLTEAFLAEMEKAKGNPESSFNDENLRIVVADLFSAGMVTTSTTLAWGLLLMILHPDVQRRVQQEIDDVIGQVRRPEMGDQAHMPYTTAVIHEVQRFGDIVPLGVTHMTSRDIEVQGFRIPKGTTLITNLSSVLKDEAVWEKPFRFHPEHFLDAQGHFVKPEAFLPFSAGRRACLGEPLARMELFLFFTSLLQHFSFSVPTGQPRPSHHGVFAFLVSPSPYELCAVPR
`Cn1cc(/C=N/n2cnc3sc4c(c3c2=O)CCCC4)c2ccccc21`: the “activity, negative = inhibition” value is -12.6% (inactive). As to `O=C(Cc1ccc(Cl)cc1)NNC(=O)Nc1cccc2ccccc12`, the “activity, negative = inhibition” value was 0.421% (inactive). On the same count and under the same terms, the result for `CC1=C(C#N)C(NC(=O)C2CCCCC2)(C(F)(F)F)C(=O)N1` (stereo not drawn) reads 6.67% (inactive); that for `COc1cc(-c2nnc(SCC(=O)Nc3ccc4c(c3)OCCO4)o2)cc(OC)c1OC`, -14.4% (inactive).

For the molecule `O=c1c(-c2cc(F)cc(F)c2)nc2cnc(N3CCNCC3)nc2n1Cc1cccs1`, the “activity, negative = inhibition” value was -1.74% (inactive). With `COc1ccc(Br)cc1/C=C/C(=O)Nc1c(C)cccc1C`, the “activity, negative = inhibition” value was -29.7% (inactive). Same read-out and setting: in the case of `O=C(CNCCO)N1CCc2ccccc21` it was -26.9% (inactive).

For the molecule `Cc1ccccc1CS(=O)(=O)CCC(=O)NCCCN1CCN(c2ccccc2F)CC1`, the AC50 was 3.55 µM (active). `COc1cccc(-c2nccc(NCc3ccccc3OC)n2)c1`: the AC50 was 0.398 µM (active). `c1ccc(-c2nnc(SCc3nc4ccccc4[nH]3)n2Cc2ccco2)cc1`: the AC50 was 6.31 µM (active).

On to `C=CC1=C(C)C2=Cc3c(C=C)c(C)c4[n]3[Sn+2][n]3c(c(C)c(CCC(=O)O)c3=CC3=NC(=C4)C(C)=C3CCC(=O)O)=CC1=N2`, for which the AC50 was 1.26 µM (active). Consider `O=C1CC2(CCCC2)CC(=O)N1CCCCNC[C@H]1COc2ccccc2O1`, for which the AC50 is 5.01 µM (active).

As for `CC(=O)OC[C@@H]1O[C@@H](O/N=C2/C[C@@H](O)[C@@H](O)[C@@H]3[C@@H]4C(=O)N(Cc5ccccc5)C(=O)[C@H]4CC[C@H]23)[C@H](OC(C)=O)[C@H](OC(C)=O)[C@@H]1OC(C)=O`, the AC50 was 3.16 µM (active). Take `CCNc1nc(NCC)nc(ON=C(C)C)n1`: the “activity, negative = inhibition” value is 4.81% (inactive). Turning to `c1ccc2sc(NC3=NCN(C4CCCCCC4)CN3)nc2c1`, the AC50 was 1 µM (active). `CSc1nc(Oc2ccc(=O)[nH]n2)nc(N(C)C)n1`: the “activity, negative = inhibition” value was -21.1% (inactive).

With `Cc1cnc(CNc2cc(-c3ccccc3Cl)ncn2)cn1`, the “activity, negative = inhibition” value is -20.6% (inactive). The same measure, in the same setting: the result for `Cc1ccccc1NC(=O)C1CC(=O)N(c2ccc3c4c(cccc24)CC3)C1` (stereo not drawn) reads -28% (inactive); that for `N/C(=N\OC(=O)Cc1ccc(-c2ccccc2)cc1)c1cccc([N+](=O)[O-])c1`, -0.456% (inactive); that for `CS(=O)(=O)N1CCC[C@@]2(CCN(C(=O)Nc3cccc(C#N)c3)C2)C1`, 3.58% (inactive). Same read-out and setting: the result for `O=c1c(C=Nc2cccc(C(F)(F)F)c2)c[nH]n1-c1cccc(Cl)n1` reads -18.9% (inactive). As to `CCCCCCCC/C=C\CCCCCCCC(=O)NCc1ccc(O)c(OC)c1`, the AC50 was 3.16 µM (active). Take `O=C(Oc1ccc(C(=S)N2CCOCC2)cc1Br)c1cc(Cl)ccc1Cl`: the “activity, negative = inhibition” value was -5.56% (inactive). The same measure, in the same setting: in the case of `Cc1nc2cnc(Oc3ccccc3)nc2n(CCc2ccccc2)c1=O` it was 8.49% (inactive). Regarding `Cc1c(NC(=O)NC(C)N2C(=O)C3C4C=CC(C4)C3C2=O)c(=O)n(-c2ccccc2)n1C` (stereo not drawn), the AC50 entry is “inactive”. On to `CC1(C)CC2(CC(c3cccs3)c3cc(Cl)c(O)cc3O2)NC(=S)N1` (stereo not drawn), for which the “activity, negative = inhibition” value was -28.9% (inactive). Consider `CCn1c(COc2ccccc2)nnc1SCC(=O)c1cccc([N+](=O)[O-])c1`, for which the “activity, negative = inhibition” value was -17.8% (inactive). Still for that read-out and setting: the result for `COc1ccc(NC(=O)CC#N)cc1OC` reads -8.73% (inactive).

The values above are taken from PubChem BioAssay AID1851 (National Center for Advancing Translational Sciences (NCATS), 2009).
